In all, about 1,200 compounds went through this assay and about 140 (12%) were called active. This is one part of a sample in which actives are shown more often than they occur. The calls are words filed in the database; no cut-off is given here.
assay: restoration of mutant CFTR halide transport – FRT cells, YFP quenching, cherry-pick, dose response (AID 743402); format: functional, cell-based

AbsAC35, active:
O=C(OCc1ccc(Br)cc1)c1cc([N+](=O)[O-])ccc1N1CCOCC1 28.4 µM
O=c1c(O)c(-c2cccs2)oc2ccc(Cl)cc12 30.3 µM
CC(=O)c1cccc(-c2ccnc3c2CC(C(=O)NCc2ccco2)O3)c1 (stereo not given) 40.3 µM
COc1ccc(C2C3=C(COC3=O)Oc3cc4c(cc32)OCO4)cc1OC (stereo not given) 116 µM
CCc1ccc(OCCNc2cc(N3CCNC(C)C3)ccc2[N+](=O)[O-])cc1 (stereo not given) 58.8 µM
CCN(CC)CCC(=O)Nc1cccc2c1C(=O)c1ccccc1C2=O 40.8 µM
N#Cc1ccc(-c2cccs2)nc1SCc1cccnc1 107 µM
CC(=O)Nc1ccc(S(=O)(=O)N2c3ccccc3C(C)=CC2(C)C)cc1 42.7 µM
COc1ccc(NC(=O)C(=O)NCC2CCCN2S(=O)(=O)c2cccs2)cc1 (stereo not given) 87.6 µM
COc1ccc(C2=Nn3c(nnc3-c3ccccc3OC)SC2)cc1OC1CCOC1 (stereo not given) 160 µM
